Results published in PubChem BioAssay (NCI).
This is part of a sample that, as a whole, favours compounds with a hit. Of some 83,000 tested, about 20% had one in any assay.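 Plates (96-well) were seeded with cells, treated with compound at one concentration, and incubated for 48 hours before percent growth was determined.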 A number with no mark means an inactive call. The source made the active and inactive calls.

Tested on: EKVX NSCLC
Assay: NCI-60 one-dose screen, 48 h (100 = growth as untreated, 0 = no growth, -100 = all killed)
Settings: 10 µM unless noted
Procedure: Growth inhibition of the EKVX human Non-Small Cell Lung tumor cell line is measured as a screen for anti-cancer activity. Cells are grown in 96 well plates and exposed to the test compound for 48 hours. Compounds are tested at a single concentration, which is 10^-5 M for most compounds. The reported endpoint is percent growth (GI% or GIPRCNT), where numbers from 0 - 100% represent growth inhibition, and numbers from -100% - 0 represent cell death. For example, a value of 40 represents 60% growth inhibition. A value of 0 means no net growth occurred over the course of the experiment. A value of -40 indicates 40% of cells at the beginning of the experiment died by the end of the experiment. A value of -100 means all cells are dead at the end of the experiment.
NCI-60 Human Tumor Cell Lines Screen was performed using the standard one-dose NCI protocol, which is described in more detail at https://dtp.cancer.gov/discovery_development/nci-60/default.htm.
Compounds with GIPRCNT values below 10 were considered active. Activity score was based on GIPRCNT using the following formula: […]
Score is 0 for GIPRCNT values of 100 or above, 50 for GIPRCNT values of 0, and 100 for GIPRCNT values of -100.

Going from `CCCCCCCCOC(=O)CCN1CC1` to `CCCCCCCC[n+]1ccc2ccccc2c1`, the growth falls from 99% to 75.3%.

Compared with `CN1C(=O)C(=Cc2cn(Cc3ccccc3)c3ccccc23)C(=O)N(C)C1=O`, `CN1C(=O)C(=Cc2cn(CCCCCCn3c4ccccc4c(=O)c4ccccc43)c3ccccc23)C(=O)N(C)C1=O` is higher in growth: 82.1% for the first, 96.2% for the second.

Going from `C/C(=C\c1ccn(-c2ccccc2N)n1)[C@@H]1C[C@@H]2O[C@]2(C)CCC[C@H](C)[C@H](O)[C@@H](C)C(=O)C(C)(C)[C@@H](O)CC(=O)O1` to `C[C@]12CCc3sc(-c4cccc(F)c4)nc3C1=CC[C@@H]1[C@@H]2CC[C@]2(C)C(=O)CC[C@@H]12`, the growth rises from 44.8% to 68.3%.

Going from `CCOC(=O)c1c(C)n(Cc2ccccc2)c2cc(CN(C)C)c(O)cc12` to `OCCNC(Cc1ccccc1)c1ccc2c(c1)OCO2` (stereo not given), the growth rises from 64.1% to 100%.

Compared with `Fc1ccc(N2COOC3(OOC2)C2CC4CC(C2)CC3C4)cc1`, `CC12CCC(O)CC1=CCC1C2CCC2(C)C(O)CCC12` (stereo not given) is lower in growth: 79.4% for the first, 71.9% for the second.

First: CCOP(=O)(NC[C@H]1O[C@](O)(CO)[C@@H](O)[C@@H]1O)OCC
Second: CC1=C(CCCOC(=O)CN)C2=C(C)C3(CC3)[C@@](C)(O)C(=O)C2=C1
The growth of the first is lower: 91.4% for the first, 95.8% for the second.

Compared with `CCn1nccc1NC(=O)C(=O)c1cn(Cc2ccc(F)cc2)c2cccc(OC)c12`, `COc1ccc2c(c1)c(-c1nc(-c3c[nH]c4ncccc34)cs1)cn2CCN1CCOCC1` is lower in growth: 81.6% for the first, 37.1% for the second.

Compared with `COC(=O)[C@@H](C)C[C@H](Cc1ccccc1)NC(=O)c1nc([C@@H](C[C@H](C(C)C)N(C)C(=O)[C@@H](NC(=O)[C@H]2CCCN2C)C(C)C)OC(C)=O)sc1C`, `COC(=O)[C@@H](C)C[C@H](Cc1ccccc1)NC(=O)c1nc([C@@H](C[C@H](C(C)C)N(C)C(=O)[C@@H](NC(=O)[C@H]2C[C@H](O)CCN2C)C(C)C)OC(C)=O)sc1C(C)C` is lower in growth: 45.4% for the first, 35.2% for the second.

Going from `O=C([O][Hg][CH2]C1OCCOC1[CH2][Hg][O]C(=O)c1ccccc1)c1ccccc1` (stereo not given) to `CCN(CCO)C(Cc1ccccc1)c1ccccc1` (stereo not given), the growth falls from 123% to 96.5%.

Going from `O=C(O)C(Cl)(Cl)C(F)(F)F` to `O=C(Nc1ccc(O)cc1)C(Cl)(Cl)Cl`, the growth falls from 105% to 98.6%.

First: NC(=O)C(Br)c1ccccc1 (stereo not given)
Second: CN1CCCCC1C(C)(O)c1ccccc1 (stereo not given)
The growth of the first is higher: 109% for the first, 96.3% for the second.

Compared with `O=C(Nc1ccc([N+](=O)[O-])cc1)C(Cl)(Cl)Cl`, `CC(=O)Oc1ccccc1C(=O)NCCC[Se]C#N` is lower in growth: 89.4% for the first, 44.5% for the second.

Going from `CC[S][Hg][Cl]` to `[Cl][Hg][c]1cc(Br)cc(Br)c1`, the growth falls from 106% to 80%.

Going from `CC(=O)O[C@H](C[C@H](C(C)C)N(C)C(=O)[C@@H](NC(=O)[C@H]1CCCCN1C)C(C)C)c1cccc(C(=O)N[C@@H](Cc2ccccc2)C[C@H](C)C(=O)O)n1` to `CC[C@H](C)[C@H](NC(=O)[C@H]1CCCCN1C)C(=O)N(C)[C@H](C[C@@H](O)c1nc(C(=O)N[C@@H](Cc2ccccc2)C[C@H](C)C(=O)O)cs1)C(C)C`, the growth rises from 37.3% to 91.5%.

Compared with `O=C1C(N2CC2)=C(N2CC2)C(=O)C(N2CC2)=C1N1CC1`, `CCN1C(=O)C(=C/C=C/c2ccccc2)C(=O)N(CC)C1=O` is higher in growth: 22.9% for the first, 112% for the second.

Going from `Nc1ccc2c(c1)oc1ccccc12` to `C[n+]1c(/C=C/c2ccc(N(CCCl)CCCl)cc2)sc2ccccc21`, the growth falls from 83.5% to 83.4%.

First: CC[C@H](C)[C@H](NC(=O)c1ccccn1)C(=O)N(C)[C@H](C[C@@H](OC(C)=O)c1nc(C(=O)N[C@@H](Cc2ccccc2)C[C@H](C)C(=O)OC)cs1)C(C)C
Second: COc1cc(NC(C)CCCNC2CN3CCC2CC3)c2ncccc2c1 (stereo not given)
The growth of the first is lower: 30.3% for the first, 71.2% for the second.

First: CC(=O)[C@H]1CC[C@H]2[C@@H]3CC[C@H]4C[C@H](N)CC[C@]4(C)[C@H]3CC[C@]12C
Second: COC(=O)[C@]12CCC(C)(C)C[C@H]1[C@H]1C(=O)C[C@@H]3[C@@]4(C)C[C@@]5(CC(C)(C)[C@@H]4CC[C@@]3(C)[C@]1(C)CC2)OO[C@@](C)(C(F)(F)F)O5
The growth of the first is lower: 76.9% for the first, 93.6% for the second.

With `O=[N+]([O-])c1c(Br)sc(Br)c1[N+](=O)[O-]` the growth was 72.5%.

With `NC(=S)c1cn(C2OC(CO)C(O)C2O)c2ncnc(N)c12` (stereo not given) the growth was -4.9% (active).
`O=C(O)c1ccc([S-])cc1.[Au+].c1ccc(CN2[CH-]N(Cc3ccccc3)C(c3ccccc3)=C2c2ccccc2)cc1` was tested, and the growth was -52.9% (active).
For `O=[N+]([O-])c1cc([N+](=O)[O-])c(Cl)cc1Cl`, the growth was -57.1% (active).
